HCV inh: inhibitors of hepatitis C virus infection. AID 651820. Potency, µM (series often up to 41.8 µM), without a hit: at the top dose activity change, negative = inhibition, most hits filed as inhibitors. Huh7.5.1 HCVcc-Cre infection, luciferase reporter, 44 h. 340,000 compounds, 3.4% hits; also: potency is read from the fitted curve at half-maximal effect
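Cells (1,000/well) were plated 4 h before compound, then infected with HCVcc-Cre virus (~0.5 moi). After 44 h further culture, infection was read as luciferase luminescence following a 15 min substrate incubation at room temperature.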
HCMV antiviral: inhibitors of human cytomegalovirus; HFF cells, HCMV-luciferase reporter, 72 h; stronger effect = lower value; activity change, negative = inhibition, % at 57.5 µM; 410,000 compounds, 4.5% hits; AID 1259415; in the data active = activity change below about -60%; inconclusive = no clear call, values can overlap the other calls; inactive = above about -39%
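Inhibition of viral replication was scored as loss of reporter luminescence in HFFs infected with HCMV-luciferase (MOI 1 PFU/cell) for 72 h; compounds tested at 2 doses, normalized to buffer and Salinomycin controls.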
Marburg entry inh: Marburg virus entry inhibition; Marburg virus pseudotyped entry inhibition, cell reporter; Potency, µM (top dose mostly 37.8 µM), inactives show at the highest dose activity change, negative = inhibition, hits mostly inhibitors; 300,000 compounds, 1.8% hits; calls by dose curve; tested in HEK293 cells; also: potency is read from the fitted curve at half-maximal effect
LASV entry inh: inhibitors of Lassa virus binding or cell entry. Potency, µM (titrated, usually from 37.9 µM), without a hit: top-dose activity change, negative = inhibition, actives largely listed as inhibitors. AID 540256. Lassa virus pseudotype entry inhibition, cell reporter. 300,000 compounds, 1.2% hits; calls by dose curve; tested in HEK293 cells; also: potency is read from the fitted curve at half-maximal effect; nearly all actives have a fitted effect of over 50% in size
Pf growth 48h: inhibits P. falciparum growth in the first generation, 48 h | Potency, µM (series often up to 28.7 µM), for the others: at the top dose activity change, negative = inhibition, most hits filed as inhibitors | P. falciparum luciferase growth in erythrocytes, 48 h | AID 504832 | 310,000 compounds, 5.9% hits; also: potency is read from the fitted curve at half-maximal effect
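Luciferase-expressing P. falciparum in infected erythrocytes (2% hematocrit, 0.1% parasitemia final) in RPMI 1640/0.5% Albumax were exposed to compound for 48 hours at 37 C, 5% CO2; growth read as luminescence.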
Pf growth 96h: inhibits malaria parasite growth, 96 h; P. falciparum luciferase reporter growth, 96 h; Potency, µM (series often up to 28.7 µM), for inactives: at the top dose activity change, negative = inhibition, hits mostly inhibitors; 320,000 compounds, 6.9% hits; AID 504834; also: potency is read from the fitted curve at half-maximal effect
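Two parasite generations (96 h, 37 C, 5% CO2) of compound exposure in infected erythrocytes (0.05% parasitemia, 2% hematocrit). Luciferase-reporter P. falciparum; decreased luminescence indicates inhibited growth, aimed at apicoplast-acting delayed death.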
* = called active by the depositor; ? = inconclusive; . = no result shown; [ ] = remark or other dose. Shown are actives, neighbours in structure and some others; about 14% of the full set was active somewhere. Unless noted, calls follow the shape of the dose curve; as a rule, active = well fitted inhibition curve with a large enough effect; inconclusive = small, poorly fitted or top-dose-only effect, or another doubt; inactive = no such curve, though single readings can be large or run the other way. % is scaled to controls: 0 for no effect and ±100 for the full control effect.

SMILES	HCV inh	HCMV antiviral	Marburg entry inh	LASV entry inh	Pf growth 48h	Pf growth 96h
OC(c1ccccc1)(c1nc(-c2ccc(Cl)cc2)cs1)C(F)(F)F (stereo not drawn)	.	-24.4	.	.	.	.
CCCCNS(=O)(=O)c1ccc(NC(=O)Cc2ccc(OC)cc2)cc1	?	-67.0*	?	-17.2%[46.1 µM]	-0.8%[5.75 µM]	12.1%
NC1=NC(=O)/C(=C\c2cccnc2)S1	6.6%	?	20.8%	8.5%	7.8%	9.28µM*
O=C(c1ccc(-c2ccccc2)c(F)c1)C1CCCN(CCCn2cccn2)C1 (stereo not drawn)	?	-3.4	.	.	?	?
CSc1cc(-c2ccc(Cl)cc2)c(C(=O)NN)s1	3.55µM*	9.4	?	11.1%	?	11.7µM*
COc1ccc(S(=O)(=O)N2CCC(C(=O)N[C@@H](C)C(=O)NCc3ccco3)CC2)cc1	.	-28.0	.	.	.	.
Nc1ccccc1C(=O)NC(=O)Nc1ccc(Oc2ncc(Br)cn2)c(Cl)c1	-9.2%	-87.3*	-20.2%	?	.	.
Cc1ccn2c(Nc3ccc4c(c3)OCO4)c(-c3ccccn3)nc2c1	?	-97.7*	?	?	11.7µM*	?
C[C@@H]1CN([C@H](C)CO)C(=O)CCCn2nncc2CO[C@H]1CN(C)C(=O)Nc1cccc2ccccc12	.	40.7	.	.	.	.
CC(=O)N1CCN(S(=O)(=O)c2cccc(C(=O)OCC(=O)NCc3ccccc3Cl)c2)CC1	.	5.2	.	.	.	.
CC1CCN(CCc2nc3cc(NC(=O)Nc4ccccc4)ccc3n2C)CC1	?	?	?	2.0%	6.57µM*	?
COc1ccc(Oc2ccc(/C=C/C(=O)c3ccc(O)cc3)cc2[N+](=O)[O-])cc1	?	-98.2*	?	12.6µM*	11.7µM*	11.7µM*
COCCNC(=O)c1ccc(C(=O)C(=O)c2ccccc2)cc1	4.5%	-2.6	22.7%	8.1%	-17.9%	51.6%
C#CCOCCOCCOCCNc1nc(N2CCN(C(=O)CCCCCCCCCCNC(=O)Cn3cc(C[C@@H](C)O)nn3)CC2)nc(N2CCN(C(=O)CCCCCCCCCCNC(=O)[C@H](CO)n3cc(CCCSC)nn3)CC2)n1	13.3%	-84.6*	.	.	0.147µM*	0.147µM*
O=C(CCn1nnc2ccccc21)Nc1nnc(COc2ccc(F)cc2)s1	-7.1%	36.0	23.1%	-1.5%	-3.5%	9.28µM*
COc1ccccc1NC(C)=O	7.3%	23.6	9.6%	-0.1%	8.2%	72.2%
CCN(C(=O)CSc1nc(-c2ccc(C(C)C)cc2)no1)c1cccc(C)c1	.	-15.5	.	-9.7%[46.1 µM]	.	.
CCN(Cc1ccccc1)S(=O)(=O)c1ccc(S(=O)(=O)N(Cc2ccccn2)Cc2ccco2)cc1	-19.9%	4.5	-5.5%	-5.7%	.	?
Cc1cc(SCC(=O)O)nc2ccccc12	6.2%	10.9	?	16.9%	12.2%	15.2%
Cc1cc(C(=O)NC2CC(C)(C)Cc3c2cnn3-c2cccc(F)c2)n(C)n1 (stereo not drawn)	?	4.4	?	?	?	9.28µM*
CC(C)N1C(=O)N(c2cccc(Cl)c2)C(C)(O)CC1(C)C (stereo not drawn)	-2.4%	-20.0	-3.5%[46.1 µM]	-2.8%[46.1 µM]	-3.8%[0.00184 µM]	-1.8%
COc1ccc(CNC(=O)c2ccc3c(c2)N(Cc2ccccc2)C(=O)c2ccccc2S3(=O)=O)cc1	.	-12.4	?	-0.9%[46.1 µM]	.	.
CCOc1cc(S(=O)(=O)N2CCN(CC)CC2)ccc1Cl	7.2%	6.3	-18.5%[46.1 µM]	4.5%	9.0%	?
COc1ccc2nc(NC(=O)c3cccc(S(=O)(=O)N4CCOCC4)c3)sc2c1	-24.2%	-23.9	?	?	-3.1%	?
Cc1cc([N+](=O)[O-])ccc1NC(=O)Nc1ccccc1F	?	-60.7*	-0.4%[46.1 µM]	19.7%[46.1 µM]	?	2.1%
SMILES	HCV inh	HCMV antiviral	Marburg entry inh	LASV entry inh	Pf growth 48h	Pf growth 96h
CCN(CC)C(=O)C1=C(C)N(Cc2ccccc2)C(=O)C(CC(=O)NCc2cccc3ccccc23)C1 (stereo not drawn)	.	-16.5	.	.	.	.
CCOc1ccc(N(Cc2cc3cc(OC)ccc3[nH]c2=O)S(C)(=O)=O)cc1	-17.4%	10.2	1.0%	-0.3%	-2.0%	1.2%
CC(O)(c1cccnc1)c1nc(/C=C/c2ccccc2)cs1 (stereo not drawn)	.	-82.6*	.	.	.	.
COc1ccc(S(=O)(=O)Nc2cccc(-c3ccc(N4CCCCCC4)nn3)c2)cc1	.	?	.	-13.9%[46.1 µM]	.	.
O=C(c1ccc(S(=O)(=O)Nc2ccc(F)cc2)cc1)N1CCN(c2ccccn2)CC1	?	-80.4*	?	?	?	?
CCc1cc2c3c(c1)C1(C(=O)N3C(C)(C)C=C2C)C(C#N)=C(N)Oc2[nH]c(=O)[nH]c(=O)c21 (stereo not drawn)	?	-74.8*	?	?	?	42.9%
Cc1ccccc1NC(=O)c1cc2ccccc2o1	4.3%	77.4	?	-26.4%[46.1 µM]	179.4%	10.4µM*
COc1ccccc1CCNC(=O)CC1C(=O)NCCN1CCCc1ccccc1 (stereo not drawn)	-3.2%	12.0	.	.	?	9.1%
CC(C)Oc1cc(O)c2c(=O)c(-c3ccc(O)cc3)coc2c1	-29.0%	?	.	.	85.8%	2.94µM*
O=C(N/N=C/c1cc(Br)c(Br)o1)c1cccnc1	5.6%	-7.4	-24.1%	-16.4%	-15.8%	13.1µM*
COCC(=O)N(CCc1ccc(OC)cc1)Cc1nc2ccccc2c(=O)[nH]1	5.7%	24.6	?	26.5%	?	-15.7%
COc1ccc(OC)c(C(C)NC(=O)C(C)n2cc([N+](=O)[O-])cn2)c1 (stereo not drawn)	-9.6%	-6.3	.	.	-26.5%	20.8%
Cc1ccc(NC(=O)c2cc3ccccc3o2)nc1	1.2%[8.37 µM]	53.0	?	5.01µM*	-20.7%	327.2%
S=C1SCN(Cc2ccco2)CN1Cc1ccco1	14.1µM*	-99.1*	?	?	?	4.65µM*
Cc1ccc(S(=O)(=O)N(C)c2ccc(C(=O)NCC3CCCO3)cc2)cc1 (stereo not drawn)	13.8%	-102.3*	2.0%	-7.1%	17.7%	0.8%
O=C(Nc1ccc(F)c(Cl)c1)c1cc(S(=O)(=O)N2CCCc3ccccc32)ccc1F	.	-31.9	.	19.3%[46.1 µM]	.	.
COc1ccc2nc(NC(=O)c3ccoc3C)sc2c1	14.1µM*	125.1	?	-28.3%[14.3 µM]	70.7%	7.1%
O=C(O)c1cccc(Nc2nc(Nc3ccccc3)nc(N3CCCC3)n2)c1	-1.6%	-7.5	-0.2%[46.1 µM]	-17.3%	3.0%	31.0%
COc1ccc(OCc2ccc(-c3nc(C#N)c(NCc4ccc(F)cc4)o3)o2)cc1	.	-14.2	-29.2%[46.1 µM]	-13.5%[46.1 µM]	.	.

High-throughput results (PubChem BioAssay)
